# Data as given in PubChem BioAssay AID488969 (Vanderbilt High Throughput Screening Facility, 2010).
# Whole data set: some 110,000 compounds, median “z-score” near -0.1, cut for the highest 2% near 2. The entries come from a sample that favours the highest values as a whole. Calls of active or inactive are those of the source.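 How the source made its calls: active means z-score in the third read window above 3 or below -3; inactive means the rest.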
# Molecular target: Metabotropic glutamate receptor 8 (Rattus norvegicus) (UniProt P70579)
# Assay: rat mGluR8 modulators via GIRK flux, primary screen, cell-based, thallium flux, HTS (AID 488969)
# Details: HEK293 rat mGluR8, GIRK (G protein-gated inwardly rectifying potassium channel) thallium flux, FluoZin2; at 10 µM; stronger effect = higher value; submaximal glutamate (EC20) added with thallium
# Sequence of Metabotropic glutamate receptor 8 (Rattus norvegicus) (P70579 whole entry, looked up): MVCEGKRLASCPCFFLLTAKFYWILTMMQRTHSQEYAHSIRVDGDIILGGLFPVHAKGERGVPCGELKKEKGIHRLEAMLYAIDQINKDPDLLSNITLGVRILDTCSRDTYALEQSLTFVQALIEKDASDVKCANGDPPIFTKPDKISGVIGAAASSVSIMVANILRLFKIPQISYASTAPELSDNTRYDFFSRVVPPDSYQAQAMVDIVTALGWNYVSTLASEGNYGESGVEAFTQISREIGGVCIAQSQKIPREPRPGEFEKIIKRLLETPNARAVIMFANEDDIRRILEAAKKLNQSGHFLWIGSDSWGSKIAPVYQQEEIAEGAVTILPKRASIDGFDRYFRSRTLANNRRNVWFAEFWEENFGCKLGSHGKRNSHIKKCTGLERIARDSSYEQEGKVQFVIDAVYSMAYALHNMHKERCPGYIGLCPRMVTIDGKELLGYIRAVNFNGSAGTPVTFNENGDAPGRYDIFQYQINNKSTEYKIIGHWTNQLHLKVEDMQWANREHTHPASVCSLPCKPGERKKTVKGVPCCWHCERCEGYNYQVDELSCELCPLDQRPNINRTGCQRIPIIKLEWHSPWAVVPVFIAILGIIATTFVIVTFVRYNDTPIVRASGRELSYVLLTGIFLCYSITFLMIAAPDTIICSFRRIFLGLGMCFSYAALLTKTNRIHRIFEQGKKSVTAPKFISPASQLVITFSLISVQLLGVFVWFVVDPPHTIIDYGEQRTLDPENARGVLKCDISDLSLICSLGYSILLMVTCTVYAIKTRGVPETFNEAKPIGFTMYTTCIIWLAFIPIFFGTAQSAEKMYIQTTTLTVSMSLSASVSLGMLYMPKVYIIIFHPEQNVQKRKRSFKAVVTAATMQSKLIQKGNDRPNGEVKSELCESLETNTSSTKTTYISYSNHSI
row,Structure (SMILES),z-score
1,CCC1(CC)C(=O)N(C)C(=O)NC1=NCc1ccccc1,0.146
2,CC1CCN(Cc2nnnn2-c2cccc([N+](=O)[O-])c2)CC1,-0.243
3,S=c1[nH]nc(-c2ccco2)n1/N=C/C=C/c1ccco1,-0.366
4,Cc1nn(C)c(C)c1CNC(=O)c1nn2c(c1Cl)NC(c1cccs1)CC2C(F)(F)F (stereo not drawn),-0.0188
5,CCCC(=O)Nc1ccc(C(=O)Nc2nc(CC(=O)OCC)cs2)cc1,-0.437
6,O=C(N/N=C/c1ccc2cccc(OCc3ccccc3)c2n1)c1ccc(Cl)cc1,0.327
7,CCOC(=O)N1CCN(C(=O)c2ccc3c(=O)n(Cc4ccc(Cl)cc4)c(=S)[nH]c3c2)CC1,0.798
8,CC1CCCC(C)N1C(=O)CSc1nnc(NC(=O)Cc2cccs2)s1 (stereo not drawn),-1.05
9,O=C(/C=C/Nc1ccccc1)c1ccccc1,0.219
10,O=c1ccc2cc(S(=O)(=O)Nc3ccc(F)cc3)ccc2o1,-0.226
11,Cc1c(N(C)C)nc2ccccc2c1N,2.03
12,O=C(/C=C/c1ccccc1)NC(NC(=S)Nc1ccc(Cl)cc1Cl)C(Cl)(Cl)Cl (stereo not drawn),0.717
13,CCCC(=O)NC(=S)Nc1ccccc1N1CCOCC1,-0.0717
14,O=[N+]([O-])c1ccc(Cl)c(/C=N/N2CCN(c3ccccc3)CC2)c1,-0.188
15,CCC/C(=N/NC(=O)c1csc(C)c1C)c1ccc(Cl)s1,5.92 (active)
16,COC(=O)c1c(NC(=O)COC(=O)c2ccc(C)s2)sc2c1CCCCC2,0.122
17,Cc1ccc(CNC(=O)c2ccccc2NS(C)(=O)=O)cc1,-0.309
18,Cc1ccc(C(=O)CC(=O)COc2ccc(Cl)cc2C)cc1,5.45 (active)
19,CCN(CC)CCNC(=O)c1ccc(Cl)c(S(=O)(=O)Nc2ccccc2OC)c1,0.323
20,CC(C)CNC(=S)NC(=O)c1ccc([N+](=O)[O-])cc1,6.28 (active)
21,COc1ccc(OC)c(/C(O)=C/C(=O)C(=O)Nc2cc(C)cc(C)c2)c1,0.571
22,O=C(Nc1cccnc1)c1cccs1,-0.52
23,O=C(O)c1cc(S(=O)(=O)Nc2ccccc2C(=O)O)ccc1O,-0.576

row,Structure (SMILES),z-score
1,O=C(O)CCC(=O)Nc1ccc(N2CCCCC2)c(C(=O)O)c1,0.0405
2,OC(CN1C2=NCCCN2c2ccccc21)c1ccc(Br)cc1 (stereo not drawn),3.3 (active)
3,CCCN(Cc1ccccc1)C(=S)Nc1cccc(C(F)(F)F)c1,-0.985
4,O=C(Cc1csc(Nc2nc(=S)[nH]c3ccccc23)n1)NCc1cccc(Cl)c1,6.85 (active)
5,CC(/C=N/NC(=O)c1ccncc1)=C\c1ccccc1,0.474
6,O=C(Cc1ccccc1)Nc1nc(-c2cccs2)cs1,2.99
7,COc1ccc(NC(=O)C2CCN(C(=O)c3ccccc3)CC2)c(OC)c1,-1.36
8,Cc1cccc(-n2c(O)c(C=NCc3ccccn3)c3ccccc3c2=O)c1,-0.159
9,CSc1ccccc1C(=O)Nc1cccc(C)c1,-0.792
10,CCCCC(=O)Nc1ccc(C(=O)Nc2cccnc2)cc1,0.0123
11,COc1cccc(CNCCSc2nnnn2C)c1OC,0.709
12,Cc1ccc(S(=O)(=O)NCCSCc2ccccc2)cc1,-0.24
13,c1ccc2c(Nc3nnc(-c4ccncc4)s3)cccc2c1,4.07 (active)
14,O=C(NC(=S)NNC(=O)c1ccccc1O)c1ccco1,0.576
15,O=C(Nc1nnc(-c2ccc3c(c2)CCCC3)o1)c1ccccc1Cl,5.26 (active)
16,CCOc1ccc(C(F)(F)F)cc1NC(=O)c1ccc(OC)c([N+](=O)[O-])c1,0.372
17,COc1ccc2[nH]c(=O)c(CN(C(=O)c3ccccn3)c3ccccc3)cc2c1,-0.101
18,CSC1=N/C(=C\c2ccc(Br)o2)C(=O)S1,3.73 (active)
19,CCC(C)NC(=O)c1ccc(CSCc2cccc(F)c2)o1 (stereo not drawn),-0.863
20,Cc1ccc(-n2c(SCC(=O)N3CC(=O)Nc4ccccc43)nc3ccccc3c2=O)cc1C,-0.183
21,CCCN1C2=C(C(=O)CCC2)C(c2ccc(F)cc2)C2=C1c1ccccc1C2=O (stereo not drawn),-0.266
22,Cc1cc([N+](=O)[O-])cc(C)c1OCC(=O)N/N=C/c1ccc(OC(=O)c2ccccc2Br)cc1,2.41
23,CC(C)(C)c1ccc2c(c1)C(=O)c1ccccc1C2=O,-0.283

row,Structure (SMILES),z-score
1,N=c1sccn1CC(=O)Nc1cc(Cl)ccc1Oc1ccccc1,1.02
2,O=C(Cn1cccc1)N1CCN(c2ccc(F)cc2)CC1,-0.241
3,Cc1ccc(NC(=O)COC(=O)C2CC2C)c(S(=O)(=O)N2CCCCC2)c1 (stereo not drawn),2.07
4,Cc1cccc(N=c2oc3cc(O)ccc3cc2C(N)=O)c1,0.0144
5,CC(C)C(=O)Nc1nc2c(ncn2C2CC(O)C(CO)O2)c(=O)[nH]1 (stereo not drawn),-0.334
6,Cc1ccccc1OCC(=O)NC(=S)Nc1ccc(N2CCOCC2)c(Cl)c1,0.328
7,COc1ccccc1S(=O)Cc1ccc(C(=O)NCc2ccccc2Cl)o1 (stereo not drawn),-0.228
8,CCOC(=O)c1c(C)[nH]c(C(=O)COC(=O)CNC(=O)c2ccc(Cl)cc2)c1C,5.97 (active)
9,CCCN1C2CCCC1CC(NC(=O)Nc1ccc(C(C)C)cc1)C2 (stereo not drawn),0.407
10,CCOC(=O)c1nn(-c2ccccc2)c(=O)cc1SC(C)C,-0.0576
11,Cc1ccc(-n2nnnc2-c2cnn(-c3cccc(F)c3)c2C(F)(F)F)cc1,0.0555
12,CCC(Sc1n[nH]c(=O)[nH]c1=O)C(=O)OCc1ccccc1 (stereo not drawn),0.193
13,CC(=O)Nc1ccc(S(=O)(=O)Nc2nc3ccccc3nc2Nc2ccc(S(N)(=O)=O)cc2)cc1,-0.462
14,CCn1c(-c2cc3ccccc3cc2O)n[nH]c1=S,2.62
15,CC(C)CNC(=S)N1CCN(C(c2ccccc2)c2ccccc2)CC1,-0.358
16,CC(=O)NC1(C(F)(F)F)C(=O)NC(C)=C1C#N (stereo not drawn),-1.29
17,Cc1cccc(-n2cc(-c3ccc([N+](=O)[O-])cc3)[nH]c2=S)c1,0.401
18,Cc1nnc(SCC(=O)NN2C(=O)NC3(CCCCC3)C2=O)s1,-0.0833
19,O=c1ccn(-c2cccc(C(F)(F)F)c2)nc1-c1ccn(-c2ccccc2)n1,-0.401
20,CCOc1ccccc1CN(Cc1ccco1)S(=O)(=O)c1ccc(-n2cnnn2)c(OC)c1,0.115
21,CC(=O)N(Cc1ccc(F)cc1)C1=C(NCCc2ccccc2)C(=O)c2ccccc2C1=O,1.71e-05
22,COC(=O)c1sccc1NC(=O)CSc1cc(Cl)ccc1Cl,-0.165
23,N#C/C(=C/c1cn(-c2ccccc2)nc1-c1cccc(S(=O)(=O)N2CCOCC2)c1)C(=O)NCc1ccco1,-0.112

row,Structure (SMILES),z-score
1,Cc1cccc(-n2c(O)c(C=Nc3c(C)n(C)n(-c4ccccc4)c3=O)c3ccccc3c2=O)n1,-0.137
2,OC(CSc1ccccc1Cl)CN1CCN(c2ccc(F)cc2)CC1 (stereo not drawn),-0.618
3,O=C(Nc1ccc2c(c1)OCO2)c1cc2nc(C3CC3)cc(C(F)(F)F)n2n1,-0.167
4,COC(=O)c1ccc(NC(=S)NC(=O)c2cc(-c3ccccc3)nc3ccccc23)cc1,8.36 (active)
5,COc1ccc(C(CCNCc2ccccc2)c2ccc(F)cc2)cc1 (stereo not drawn),1.8
6,NC(=O)/C=C\c1cn(-c2ccccc2)nc1-c1ccc2c(c1)OCCO2,2.14
7,CCOc1ccc(-c2nc(-c3ccc(OC)c(OC)c3)no2)cc1OCC,4.75 (active)
8,Cc1cccc(C)c1NC(=S)NNc1ncc(C(F)(F)F)cc1Cl,0.289
9,CCOc1ccc(CNC(=O)CCn2c(=O)oc3ccccc32)cc1OC,0.903
10,COc1cc(Nc2nc3ccccc3n3nnnc23)cc(OC)c1OC,-0.0435
11,O=C(NCCN1CCOCC1)C1CCC(=O)N1Cc1ccc(F)cc1 (stereo not drawn),0.194
12,S=C1NCCc2ccccc2C1c1ccccc1 (stereo not drawn),-0.276
13,CCOC(=O)c1c(C(F)(F)F)nc2ncccn12,-0.534
14,CC(C)N=c1scc(-c2ccco2)n1/N=C/c1ccc(O)c(O)c1,1.68
15,Cn1c(=O)c(NC(=O)c2ccccc2)c2n(c1=S)CCCCC2,-0.181
16,COC(=O)c1cc(OC)c(OC)cc1NC(=O)c1ccc(C)o1,-0.653
17,O=C(Cc1cccs1)Nc1cccnc1,3.36 (active)
18,COc1cccc(C(=O)OC2CCCN(C)C2)c1 (stereo not drawn),-0.125
19,Cc1ccc(NC(=S)NNC(=O)C2CC2c2ccc(C)cc2)cc1 (stereo not drawn),1.64
20,CC1(C)Oc2nc3ccccc3n2/C1=C\C#N,-0.233
21,Cc1ccnc(NC(=S)NC(=O)/C=C/c2ccco2)c1,3.2 (active)
22,CCOc1ccc2nc(/N=C/c3c(C)[nH]n(-c4ccc(C)cc4)c3=O)sc2c1,10.6 (active)
23,CCOC(=O)c1c(-c2ccccc2)csc1NC(=S)NC,7.44 (active)

row,Structure (SMILES),z-score
1,c1ccc(CCNc2ncnc3c2cnn3-c2ccccc2)cc1,-1.25
2,O=C(CCn1nc(-c2ccccc2)ccc1=O)N1CCOCC1,0.676
3,COc1ccc(-c2nnc(SCC(=O)N3CCCc4ccccc43)o2)cc1OC,0.39
4,CC(C)(C)c1ccc(C(=O)NC(=S)NCC2CCCO2)cc1 (stereo not drawn),1.62
5,Cc1ccc(Oc2cc([N+](=O)[O-])cc3c2C(=O)Nc2ccccc2O3)cc1,-0.0885
6,CC(C)Cc1nc(N2CCOCC2)c(C#N)c2c1COC(C)(C)C2,2.42
7,O=C(NCc1ccco1)c1cc(-c2cccc(Cl)c2)on1,0.0775
8,COc1ccc(N2C(=O)CC(Nc3ccc(C)cc3)C2=O)cc1 (stereo not drawn),-0.557
9,O=C(NC(=S)Nc1cccc(NC(=O)c2ccccc2)c1)c1cccc([N+](=O)[O-])c1,-0.0765
10,CCc1c(C)nc2ncnn2c1Nc1ccc(C(C)=O)cc1,0.0606
11,Cc1cc(C)nc(N2CCCC(C(=O)NCCC3=CCCCC3)C2)n1 (stereo not drawn),0.000737
12,O=C(O)c1ccc2c(c1)ncn2C1CCCCCC1,0.321
13,COc1ccc(-c2nsc(SCC(=O)Nc3ccc4c(c3)OCO4)n2)cc1,-0.142
14,O=S(=O)(c1ccc(S(=O)(=O)N2CCCC2)cc1)N1CCCCCC1,0.224
15,O=C(NCC1(c2ccccc2)CCCC1)c1ccc(Br)o1,-0.309
16,CC1CCN(C(=O)Cn2c(=O)n(Cc3ccc4c(c3)OCO4)c(=O)c3ccccc32)CC1,-1.65
17,CCN(CC)c1ccc(C(=O)NC(=S)N2CCN(Cc3ccc4c(c3)OCO4)CC2)cc1,10 (active)
18,Cn1c(-c2ccccc2O)cc2ccccc21,0.085
19,CCOC(=O)c1sc(NC(=O)CN(CC)CC)c(C(=O)OCC)c1C,-0.132
20,CS(=O)(=O)N1CCN(c2ccccc2NC(=O)c2cccc3ccccc23)CC1,-0.227
21,CCOC(=O)C1CCCN(C(=O)c2cc3c(C)nc4ccccc4c3o2)C1 (stereo not drawn),-0.243
